Test in all cases: growth (OD600 after 10 h); higher = more growth (less inhibition)
The test system of assay [1] is E. coli TESEC Alr+ wild-type control. The conditions noted are these: compound 0.1 mM; raw OD600 reference: median of DMSO wells 0.241, cell-free background 0.041. As to the method: (§1)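 TESEC Mtb Alr E. coli, or the Alr+ wild-type control, in 384-well plates with Prestwick library compounds at 0.1 mM and 1% DMSO, across arabinose induction levels of 1E3 to 1E7 nM. Growth is read as OD600 after 10 h at 37 °C in triplicate biological replicates.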

In assay [2] the test system is E. coli TESEC Mtb Alr. Particulars: compound 0.1 mM. The protocol:
as §1

Assay [3] relates to E. coli TESEC Mtb Asd. The conditions noted are these: compound 0.1 mM. As to the method: (§2)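 TESEC E. coli strains in which the native enzyme is deleted and replaced by arabinose-inducible Mtb Asd, DapB, CysH or TrpD, each grown in its selective medium. Strains were screened against the Prestwick library at 0.1 mM and 1% DMSO in 384-well format at low and high arabinose induction. Growth is read as OD600 after 10 h in triplicate.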

Assay [4] relates to E. coli TESEC Mtb DapB. Particulars: compound 0.1 mM. The protocol:
as §2

Assay [5] concerns E. coli TESEC Alr+ wild-type control. Particulars: compound 0.1 mM; raw OD600 reference: median of DMSO wells 0.49, cell-free background 0.052. The protocol:
(§3)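 TESEC Mtb Alr E. coli (ΔaraC ΔtolC ΔentC Δalr ΔdadX, arabinose-inducible Mtb Alr) or the Alr+ wild-type control strain, grown in defined M9-fructose medium without D-alanine in 96-well plates with Prestwick library compounds at 0.1 mM and 1% DMSO. Low Alr induction is 0.1 µM arabinose and high induction is 10 mM arabinose.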

Assay [6] relates to E. coli TESEC Mtb Alr. The conditions noted are these: compound 0.1 mM. As to the method: as §3
This is another data set of the same source.

Where [7] appears, read: arabinose 1000 nM, raw OD600 reference: median of DMSO wells 0.294, cell-free background 0.041.
The mark [8] stands for this setting: arabinose 10000 nM, raw OD600 reference: median of DMSO wells 0.264, cell-free background 0.041.
Setting [9] is: arabinose 100000 nM, raw OD600 reference: median of DMSO wells 0.201, cell-free background 0.041.
The mark [10] stands for this setting: arabinose 1000000 nM, raw OD600 reference: median of DMSO wells 0.193, cell-free background 0.041.
[11] abbreviates: arabinose 10000000 nM, raw OD600 reference: median of DMSO wells 0.146, cell-free background 0.041.
[12] abbreviates: arabinose induction (level): High, raw OD600 reference: median of DMSO wells 0.331, cell-free background 0.041.
The mark [13] stands for this setting: arabinose induction (level): Low, raw OD600 reference: median of DMSO wells 0.417, cell-free background 0.041.
The mark [14] stands for this setting: arabinose induction (level): High, raw OD600 reference: median of DMSO wells […], cell-free background 0.041.
Where [15] appears, read: arabinose induction (level): Low, raw OD600 reference: median of DMSO wells 0.227, cell-free background 0.041.
Setting [16] is: arabinose 100 nM, raw OD600 reference: median of DMSO wells 0.413, cell-free background 0.052.
[17] abbreviates: arabinose 10000000 nM, raw OD600 reference: median of DMSO wells […], cell-free background 0.052.

7 molecules from the supplement of paper PMC9262897, “Low-cost anti-mycobacterial drug discovery using engineered E. coli” (Nature Communications, 2022) can be followed below.

Counter-ions that a name gives are not always drawn. ± gives the standard deviation of the averaged measurements.

Consider `C[C@H](CCC(=O)O)[C@H]1CC[C@H]2[C@@H]3[C@H](O)C[C@@H]4C[C@H](O)CC[C@]4(C)[C@H]3CC[C@]12C` [Chenodiol], for which the growth amounted to 0.247 ± 0.0086 in assay [1]; 0.263 ± 0.0097 in assay [2] (setting [7]); 0.221 ± 0.0073 in assay [2] (setting [8]); 0.278 ± 0.021 in assay [2] (setting [9]); 0.146 ± 0.0057 in assay [2] (setting [10]); 0.143 ± 0.0086 in assay [2] (setting [11]). The growth in assay [3] (setting [12]) was 0.216 ± 0.071; in assay [3] (setting [13]) it was 0.289 ± 0.049; in assay [4] (setting [14]) it was 0.168 ± 0.026; in assay [4] (setting [15]), 0.179 ± 0.0059; in assay [5], 0.439 ± 0.059; in assay [6] (setting [16]), 0.392 ± 0.0058. Besides, the growth in assay [6] (setting [17]) stood at 0.209 ± 0.02.
On to `Cc1ccc(O)c([C@H](CCN(C(C)C)C(C)C)c2ccccc2)c1` [Tolterodine tartrate], for which the growth in assay [1] is 0.163 ± 0.0078; in assay [2] (setting [7]), 0.245 ± 0.0098; in assay [2] (setting [8]), 0.283 ± 0.0087; in assay [2] (setting [9]), 0.201 ± 0.0068; in assay [2] (setting [10]) it was 0.148 ± 0.0076; in assay [2] (setting [11]), 0.191 ± 0.0035. Besides, the growth is 0.245 ± 0.032 in assay [3] (setting [12]); 0.38 ± 0.025 in assay [3] (setting [13]); 0.198 ± 0.018 in assay [4] (setting [14]); 0.238 ± 0.036 in assay [4] (setting [15]); 0.55 ± 0.029 in assay [5]; 0.417 ± 0.0075 in assay [6] (setting [16]). Besides, the growth in assay [6] (setting [17]) worked out at 0.3 ± 0.013.
`OC(Cn1cncn1)(Cn1cncn1)c1ccc(F)cc1F` [Fluconazole]: the growth in assay [1] is 0.2384 ± 0.0019; in assay [2] (setting [7]), 0.29 ± 0.005; in assay [2] (setting [8]) it was 0.276 ± 0.0067; in assay [2] (setting [9]), 0.187 ± 0.029; in assay [2] (setting [10]) it was 0.211 ± 0.0083; in assay [2] (setting [11]), 0.14 ± 0.0056. The growth stood at 0.267 ± 0.015 in assay [3] (setting [12]); 0.283 ± 0.037 in assay [3] (setting [13]); 0.195 ± 0.013 in assay [4] (setting [14]); 0.213 ± 0.032 in assay [4] (setting [15]); 0.505 ± 0.049 in assay [5]; 0.411 ± 0.012 in assay [6] (setting [16]). For the same molecule, the growth in assay [6] (setting [17]) stood at 0.357 ± 0.017.
`CN1CCOC(c2ccccc2)c2ccccc2C1` (stereo unspecified) [Nefopam hydrochloride]: the growth was 0.218 ± 0.0081 in assay [1]; 0.294 ± 0.0068 in assay [2] (setting [7]); 0.263 ± 0.003 in assay [2] (setting [8]); 0.185 ± 0.012 in assay [2] (setting [9]); 0.157 ± 0.0087 in assay [2] (setting [10]); 0.157 ± 0.0035 in assay [2] (setting [11]). The growth in assay [3] (setting [12]) stood at 0.187 ± 0.03; in assay [3] (setting [13]) it was 0.401 ± 0.045; in assay [4] (setting [14]), 0.186 ± 0.006; in assay [4] (setting [15]) it was 0.243 ± 0.036; in assay [5], 0.543 ± 0.081; in assay [6] (setting [16]), 0.413 ± 0.014. The growth in assay [6] (setting [17]) was 0.327 ± 0.021.
For `Cc1cc(C(C)(C)C)cc(C)c1CC1=NCCN1` [Xylometazoline hydrochloride], the growth in assay [1] stood at 0.226 ± 0.0033; in assay [2] (setting [7]) it was 0.285 ± 0.0055; in assay [2] (setting [8]) it was 0.261 ± 0.01; in assay [2] (setting [9]), 0.221 ± 0.011; in assay [2] (setting [10]), 0.164 ± 0.0057; in assay [2] (setting [11]) it was 0.161 ± 0.0028. Besides, the growth in assay [3] (setting [12]) was 0.272 ± 0.041; in assay [3] (setting [13]), 0.393 ± 0.066; in assay [4] (setting [14]), 0.173 ± 0.011; in assay [4] (setting [15]), 0.252 ± 0.059; in assay [5] it was 0.4501 ± 0.0037; in assay [6] (setting [16]), 0.413 ± 0.015. The same molecule had a growth in assay [6] (setting [17]) of 0.331 ± 0.011.
On to `CCCNC(=O)NS(=O)(=O)c1ccc(Cl)cc1` [Chlorpropamide], for which the growth was found to be 0.255 ± 0.0063 in assay [1]; 0.301 ± 0.007 in assay [2] (setting [7]); 0.25 ± 0.0077 in assay [2] (setting [8]); 0.23 ± 0.048 in assay [2] (setting [9]); 0.184 ± 0.008 in assay [2] (setting [10]); 0.141 ± 0.0057 in assay [2] (setting [11]). In addition, the growth amounted to 0.392 ± 0.035 in assay [3] (setting [12]); 0.409 ± 0.057 in assay [3] (setting [13]); 0.234 ± 0.032 in assay [4] (setting [14]); 0.231 ± 0.0079 in assay [4] (setting [15]); 0.525 ± 0.065 in assay [5]; 0.396 ± 0.02 in assay [6] (setting [16]). Moreover, the growth in assay [6] (setting [17]) was 0.3521 ± 0.0031.
On to `OC(CCN1CCCCC1)(c1ccccc1)C1CC2C=CC1C2` (stereo unspecified) [Biperiden hydrochloride], for which the growth in assay [1] was 0.23 ± 0.031; in assay [2] (setting [7]) it was 0.284 ± 0.0095; in assay [2] (setting [8]) it was 0.275 ± 0.0046; in assay [2] (setting [9]), 0.226 ± 0.03; in assay [2] (setting [10]), 0.155 ± 0.0033; in assay [2] (setting [11]), 0.154 ± 0.0039. The growth in assay [3] (setting [12]) came out at 0.194 ± 0.045; in assay [3] (setting [13]), 0.38 ± 0.094; in assay [4] (setting [14]), 0.159 ± 0.012; in assay [4] (setting [15]), 0.174 ± 0.016; in assay [5], 0.509 ± 0.062; in assay [6] (setting [16]), 0.415 ± 0.011. This molecule also displayed a growth in assay [6] (setting [17]) of 0.359 ± 0.035.
